Screening results (PubChem)
VP16 counter: inhibits Gal4-VP16 luciferase reporter, ROR gamma counter-screen; Drosophila S2 Gal4-VP16 UAS-luciferase, luminescence, 20 h; Potency, µM (highest dose often 53.6 µM), inactives show top-dose activity, negative = inhibition, hits mostly inhibitors; 310,000 compounds, 3.5% hits;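 note: Gal4-VP16 expression switched on by copper sulfate through the metallothionein promoter; potency is the fitted concentration of half-maximal effect; nearly all actives have a fitted effect of over 50% in size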
ELG1 repair inh: ELG1-dependent DNA repair inhibition; HEK293T ELG1-luciferase reporter, luminescence, 16 h; DNA damage induced by 5-fluorouridine; Potency, µM (titrated, usually from 46.1 µM), for the others: at the highest dose activity change, negative = inhibition, hits mostly inhibitors; 330,000 compounds, 2.3% hits; AID 504467; note: potency is the fitted concentration of half-maximal effect; nearly all actives have a fitted effect of over 55% in size
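Reporter activity after DNA damage by 5-fluorouridine is monitored. Compound-treated cells incubate 16 hr at 37 °C, then ONE-Glo is added for 30 min before luminescence reading.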
FBPA coupling cs: counter-screen for Giardia aldolase inhibitors: coupling enzyme system. coupling enzyme system counterscreen, AmpLite Red fluorescence. activity change, negative = inhibition, % at 58.2 µM, hits read low. 290,000 compounds, 0.67% hits; in the data active = activity change below about -30%
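Counterscreen of the coupled detection system alone, without aldolase: glyceraldehyde-3-phosphate coupling enzymes plus AmpLite Red readout. Compounds at 57.5 uM final, 10 min RT preincubation, 20 min RT reaction, fluorescence 525/598 nm.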
RORg inh: ROR gamma (mouse) transcription inhibition. P51450. Drosophila S2 Gal4-RORgamma UAS-luciferase reporter, 20 h. Potency, µM (titrated, usually from 53.6 µM), without a hit: at the highest dose activity change, negative = inhibition, actives largely listed as inhibitors. 310,000 compounds, 5.4% hits; note: potency is the fitted concentration of half-maximal effect; nearly all actives have a fitted effect of over 60% in size
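Schneider cells (Drosophila), stable Gal4 DBD–ROR gamma + UAS-luc; 1 hr cmpd preincubation; Cu2+ induction 700 uM final; 20 hr ambient; luminescence.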
TSHR antag: human thyrotropin receptor antagonism | AID 504810 | 330,000 compounds, 0.2% hits | TSHR-expressing cells, TSH-stimulated cAMP HTRF, 2 h; hits give low values | activity change, negative = inhibition, % at 11.5 µM;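 active = activity change below a set negative limit, meaning inhibition stronger than a set level, cut at about -70% in these data; inconclusive = activity change between two set negative limits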
Target sequence (P16473 whole entry, looked up): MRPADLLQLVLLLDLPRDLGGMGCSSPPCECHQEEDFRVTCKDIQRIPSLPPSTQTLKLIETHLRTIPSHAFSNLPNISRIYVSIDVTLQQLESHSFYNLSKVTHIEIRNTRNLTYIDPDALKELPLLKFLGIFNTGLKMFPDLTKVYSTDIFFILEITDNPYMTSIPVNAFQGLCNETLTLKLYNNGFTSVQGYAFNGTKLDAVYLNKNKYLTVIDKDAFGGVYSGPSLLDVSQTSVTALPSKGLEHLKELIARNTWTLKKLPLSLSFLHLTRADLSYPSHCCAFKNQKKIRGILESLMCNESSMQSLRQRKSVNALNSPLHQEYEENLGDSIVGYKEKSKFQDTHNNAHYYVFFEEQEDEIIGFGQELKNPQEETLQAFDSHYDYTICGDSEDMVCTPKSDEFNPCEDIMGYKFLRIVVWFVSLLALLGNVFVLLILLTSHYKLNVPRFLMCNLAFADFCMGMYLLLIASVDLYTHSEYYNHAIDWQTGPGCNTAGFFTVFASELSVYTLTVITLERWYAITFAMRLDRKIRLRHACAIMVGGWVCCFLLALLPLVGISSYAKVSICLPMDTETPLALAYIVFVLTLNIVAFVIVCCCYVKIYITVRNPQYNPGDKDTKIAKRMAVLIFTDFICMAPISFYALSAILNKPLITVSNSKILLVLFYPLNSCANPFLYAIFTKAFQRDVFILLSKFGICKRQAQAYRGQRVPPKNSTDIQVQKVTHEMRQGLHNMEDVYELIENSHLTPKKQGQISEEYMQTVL
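Antagonism was scored as loss of TSH-driven cAMP in TSHR cells, stimulated with 4nM TSH (EC80) for 2 hours at 37 deg C and detected by homogeneous HTRF competition immunoassay.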
The depositor's hits bear a star; ? = inconclusive; / = no result given; [ ] = another dose, or the depositor's remark. Most compounds without a hit are left out; they make up all but 8% or so of the library. Unless noted, calls come from the whole dose curve; as a rule, active = well fitted curve in the direction sought with a large enough effect; inconclusive = small, poorly fitted or top-dose-only effect, or another doubt; inactive = no such curve, though single readings can be large; an effect the other way counts as inactive or inconclusive. % is set by controls: 0 for no effect and ±100 for the full control effect.

SMILES	VP16 counter	ELG1 repair inh	FBPA coupling cs	RORg inh	TSHR antag
NC(=O)c1ccccc1NC(=O)c1cc(S(=O)(=O)N2CCCCC2)ccc1N1CCOCC1	/	-23%	/	/	1
COc1ccc(CNc2ncnc3c2[nH]c2cc(OC)c(OC)cc23)cc1	-11%	?	1	6%	1
Cc1[nH]c2ccccc2c1/C=N/Nc1nc2ccccc2[nH]1	-19%	?	-1	-2%	-31
c1csc(C2CCCN2c2nc3nonc3nc2NC2CC2)n1 (stereo unspecified)	10µM*	6%	3	5µM*	7
Clc1ccc(/C=C\c2nccc3c2[nH]c2ccccc23)cc1	?	0%	-1	1.6µM*	-10
S=C(NCCc1ccccc1)Nc1c(Cl)cccc1Cl	-27%	6%	-1	13µM*	-12
CCCC(=O)Nc1c(-c2cccc(C)c2)c(=O)c2ccccc2n1C	-10%	3%	2	-34%	2
CCN(CC)S(=O)(=O)c1cccc(C(=O)N/N=C(\C)c2ccc(O)cc2O)c1	6%	?	6	13µM*	-6
O=C(Nc1cccc(C(F)(F)F)c1)Nn1cnnc1	1%	1%	0	7%	0
c1ccc(C(c2ccccc2)N2CCN(c3nc4ccccc4n4cnnc34)CC2)cc1	13µM*	?	-9	-91%	-6
CC(=O)Oc1ccc2c(c1)CCC1C2CC[C@@]2(C)C1CC(OC(C)=O)C2OC(C)=O (stereo partly specified)	3%	/	5	-1%	/
COc1cc(/C=C2/C(=N)N3C=CSC3=NC2=O)ccc1OCCCOc1ccccc1C	2.8µM*	?	/	4.5µM*	-1
CC(=O)Oc1cc2c(C(=O)NCCCN3CCOCC3)c(C)oc2c2ccccc12	-12%	3%	-38*	?	3
COc1ccc(CNC(=S)N/N=C/c2ccc(OC)c(OC)c2)cc1	?	?	7	11µM*	7
CC(=O)c1cccc(NC(=O)c2ccccc2N(Cc2ccccc2)S(C)(=O)=O)c1	6%	-28%	0	12%	20
O=C(NNS(=O)(=O)c1ccccc1F)c1ccccc1-n1cccc1	3%	1%	/	-2%	12
C/C(Cn1nc([N+](=O)[O-])cc1C)=N\NC(=O)c1ccc(O)cc1O	14µM*	?	0	1.6µM*	-1
CCC(Sc1nc(C)cc(C)n1)C(=O)Nc1nccs1 (stereo unspecified)	?	18µM*	/	?	-30
NC(=O)N/N=C1\c2ccccc2-c2c(C(N)=O)cccc21	5%	3%	0	-30%	-5
Cc1cccc(N(CC(=O)NC2CCCCC2)C(=O)CCC(=O)Nc2nccs2)c1	2%	10%	-1	-10%	-4
CCn1c(=O)c(C(=O)NNC(=O)c2ccccc2F)c(O)c2ccccc21	?	5%	2	7.9µM*	-21
COCCCN(C(=S)Nc1c(C)cc(C)cc1C)C(C)c1ccccn1 (stereo unspecified)	?	-8%	1	14µM*	-1
CCOc1ccccc1N1CN(CC)CNC1=S	-2%	20%	0	?	25
CCOc1ccc(-c2[nH]ncc2-c2csc(C)n2)c(O)c1	?	-14%	1	?	36
Cc1noc(NS(=O)(=O)c2ccc(NC(=O)CSc3nnc(-c4ccccc4)n3C3CCCCC3)cc2)c1C	-12%	0%	16	-3%	-2
SMILES	VP16 counter	ELG1 repair inh	FBPA coupling cs	RORg inh	TSHR antag
Cc1ccc(Nc2cc(C)nc3ncnn23)c(Cl)c1	?	?	5	?	4
CN1CCN(C(c2ccc(C(F)(F)F)cc2)c2ccc3cccnc3c2O)CC1 (stereo unspecified)	1.6µM*	-2%	-1	3.2µM*	-6
Cc1ccccc1NC(=O)CSc1nnc(Cc2ccccc2)c(=O)n1N	/	3%	/	/	15
Cc1cc(C)n(-c2nc(NCC(C)O)c3c4c(sc3n2)CCCC4)n1 (stereo unspecified)	1µM*	16µM*	-3	?	-8
Cc1cc(C)c2[nH]c(=O)c(C(c3nnnn3C(C)(C)C)N(Cc3ccco3)CC3CCCO3)cc2c1 (stereo unspecified)	-7%	-5%	-40*	-14%	25
O=C(O)CC(Cc1ccc(Cl)cc1)C(=O)Nc1cc(Cl)ccc1Cl (stereo unspecified)	-5%	16%	0	0%	-8
O=C1CC(=O)N(Cc2ccco2)C(=S)N1	2%	3%	-23	12%	25
CC(=O)C1=C(C)OC(N)=C(C#N)C1c1cc2cccc(C)c2nc1Cl (stereo unspecified)	-1%	1%	-34*	-6%	8
CCc1ccc(OCC(=O)NC(NC(=S)Nc2ccccc2C)C(Cl)(Cl)Cl)cc1 (stereo unspecified)	5µM*	-16%	4	6.3µM*	-14
CCc1cn([C@H]2C[C@H](O)[C@@H](CO)O2)c(=O)[nH]c1=O	-10%	-15%	3	-27%	6
Cc1cccc(C)c1NC(=S)NC(=O)c1ccc(Br)o1	?	1%	-1	3.2µM*	18
CCOc1ccc(NC(=S)NC(=O)Cc2ccccc2)cc1	10µM*	17%	-3	4µM*	8
COc1ccc(CCn2c(=N)c(C(=O)NCc3ccco3)cc3c(=O)n4ccccc4nc32)cc1	-11%	16µM*	-4	6%	-15
COc1ccccc1N(/N=C1\Sc2ccccc2C1=O)C(C)=O	?	?	0	8.9µM*	1
COc1ccc(-c2csc(/C(C#N)=C\c3ccc(OC)c([N+](=O)[O-])c3)n2)cc1	-7%	-13%	0	8%	-2
CCN(CC(=O)Nc1cc(C)nn1-c1nc(C)cc(C)n1)Cc1ccccc1	6.3µM*	18µM*	-1	1.4µM*	-9
CCOc1ccc(NC(=O)CN2CCN(CC(=O)c3ccc(OCC)cc3)CC2)cc1	?	-1%	5	13%	32
COC(=O)CSc1nnc2c3c4c(sc3nc(-n3nc(C)cc3C)n12)COC(C)(C)C4	2%	?	6	6%	-7
O=C(O)c1ccc(-n2nc(C(F)(F)F)c3c2CCCC3)cc1	22%	17%	21	?	-3
O=C(N/N=C/c1ccc(-c2cccc([N+](=O)[O-])c2)o1)c1cccs1	?	?	3	10µM*	-6
Cc1[nH]n(-c2ccccc2)c(=O)c1C(C[N+](=O)[O-])c1ccccc1Cl (stereo unspecified)	14%	-1%	-8	7%	-1
N#Cc1c(N(CCO)CCO)nc(N)c2c(N)nc3c(c12)CC(=O)N3CC1CCCO1 (stereo unspecified)	3%	-19%	-38*	8%	7
CC1(C)ON(C2CCCCC2)[C@H]2c3nc4ccccc4n3C[C@H]21	-1%	-4%	1	14µM*	-3
